The record followed here is PubChem BioAssay (NCI).

Test systems include MOLT-4 leukemia; SR leukemia; RPMI-8226 leukemia; OVCAR-8 ovarian; OVCAR-5 ovarian; OVCAR-4 ovarian; SK-OV-3 ovarian; IGROV1 ovarian; OVCAR-3 ovarian; HS 578T breast; NCI/ADR-RES ovarian; T-47D breast; BT-549 breast; MCF7 breast; HCT-116 colon; HCC-2998 colon; KM12 colon; SW-620 colon; MDA-MB-435 melanoma.
Holding throughout (assay): NCI-60 one-dose screen, 48 h (100 = growth as untreated, 0 = no growth, -100 = all killed)
Holding throughout (settings): 10 µM unless noted

Compounds without any hit were thinned out: in the full panel of roughly 83,000, 20% have a hit.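 48-hour exposure, single concentration, 96-well plates; percent growth endpoint where 0 means no net growth. Active: below 10.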 Values without a mark were called inactive. The source made the active and inactive calls.

For `c1cnc2[nH]cc(-c3csc(-c4cn(CCCCN5CCCCC5)c5ccccc45)n3)c2c1`, the growth with MOLT-4 leukemia was 56.4%; in the assay with SR leukemia, -23.5% (active); with RPMI-8226 leukemia, 52.5%; in the assay on OVCAR-8 ovarian, 87.3%; in the assay with OVCAR-5 ovarian, 96.3%; with OVCAR-4 ovarian it was 83.8%. Also, the growth was 109% in the assay with SK-OV-3 ovarian; 44.9% in the assay with IGROV1 ovarian; 90.5% with OVCAR-3 ovarian; 84.3% in the assay on HS 578T breast; 89.8% in the assay with NCI/ADR-RES ovarian; 79.4% in the assay on T-47D breast. The growth with BT-549 breast was 105%; with MCF7 breast, 58.9%; in the assay on HCT-116 colon it was 81.8%; with HCC-2998 colon it was 95.6%; in the assay on KM12 colon, 85.5%.
On to `Cc1cnc(/C=C/C(=O)O)cc1-c1cc2c(cc1C)C(C)(C)CCC2(C)C`, for which the growth was 85.5% with MOLT-4 leukemia; 66% in the assay on SR leukemia; 50.4% in the assay with RPMI-8226 leukemia; 89.5% with OVCAR-8 ovarian; 104% in the assay with OVCAR-5 ovarian; 85.4% in the assay on OVCAR-4 ovarian. For the same compound, the growth with SK-OV-3 ovarian is 84.4%; with IGROV1 ovarian it was 94.4%; in the assay on OVCAR-3 ovarian, 57.8%; in the assay on HS 578T breast it was 69.9%; in the assay with NCI/ADR-RES ovarian it was 78.7%; in the assay with T-47D breast, 80.3%. Besides, the growth is 69% with BT-549 breast; 21.8% in the assay with MCF7 breast; 57.2% in the assay with HCT-116 colon; 85.3% in the assay with HCC-2998 colon; 57.3% in the assay with KM12 colon.
For the compound `OCc1ccc2c(c1)OCO2`, the growth with MOLT-4 leukemia was 91.9%; in the assay with SR leukemia it was 95.5%; with RPMI-8226 leukemia, 102%; in the assay on OVCAR-8 ovarian, 95.7%; with OVCAR-5 ovarian, 97%; in the assay on OVCAR-4 ovarian it was 101%. Also, the growth was 95.6% in the assay with SK-OV-3 ovarian; 106% in the assay with IGROV1 ovarian; 107% with OVCAR-3 ovarian; 97.1% in the assay with HS 578T breast; 105% with NCI/ADR-RES ovarian; 86.4% with T-47D breast. In addition, the growth in the assay with BT-549 breast was 106%; with SW-620 colon it was 102%; in the assay on MCF7 breast, 93%; with HCT-116 colon it was 101%; in the assay on HCC-2998 colon, 102%; in the assay on KM12 colon, 103%.
In the case of `Nc1ccc(Cl)cc1`, the growth is 94.3% with MOLT-4 leukemia; 102% in the assay with SR leukemia; 98.9% with RPMI-8226 leukemia; 97.4% in the assay with OVCAR-8 ovarian; 100% in the assay on OVCAR-5 ovarian; 106% in the assay on OVCAR-4 ovarian. In addition, the growth was 92% with SK-OV-3 ovarian; 105% with IGROV1 ovarian; 112% with OVCAR-3 ovarian; 98.9% with HS 578T breast; 99.5% in the assay with NCI/ADR-RES ovarian; 94.6% with T-47D breast. The growth was 105% with MDA-MB-435 melanoma; 103% with SW-620 colon; 98.2% in the assay with MCF7 breast; 95.9% in the assay with HCT-116 colon; 106% in the assay on HCC-2998 colon; 102% in the assay on KM12 colon.
For the compound `CC[C@H](C)[C@H](NC(=O)c1ccccn1)C(=O)N(C)[C@H](C[C@@H](OC(C)=O)c1nc(C(=O)N[C@@H](Cc2ccccc2)C[C@H](C)C(=O)OC)cs1)C(C)C`, the growth is 19.5% with MOLT-4 leukemia; 4.97% (active) in the assay with SR leukemia; 19.9% in the assay with RPMI-8226 leukemia; 22.6% in the assay on OVCAR-8 ovarian; 49.6% with OVCAR-5 ovarian; 47.8% in the assay with OVCAR-4 ovarian. Further, the growth was 41.2% in the assay on SK-OV-3 ovarian; 28.4% with IGROV1 ovarian; -22.5% (active) in the assay on OVCAR-3 ovarian; -1.12% (active) with HS 578T breast; 16.1% in the assay with NCI/ADR-RES ovarian; 80.7% in the assay with T-47D breast. Moreover, the growth is 24.2% with BT-549 breast; 25.7% in the assay on SW-620 colon; 21.2% with MCF7 breast; 23.9% in the assay with HCC-2998 colon; 10.2% with KM12 colon.
For the compound `C#C[C@]1(OC(=O)CCCCCC)CC[C@H]2[C@@H]3CCC4=CC(=O)CC[C@@H]4[C@H]3CC[C@@]21C`, the growth with MOLT-4 leukemia is 26.1%; with SR leukemia it was 17.5%; in the assay with RPMI-8226 leukemia, 1.02% (active); in the assay on OVCAR-8 ovarian, 51.9%; in the assay with OVCAR-5 ovarian it was 65.4%; with OVCAR-4 ovarian it was 53.6%. For the same compound, the growth with SK-OV-3 ovarian was 55.1%; in the assay on IGROV1 ovarian, 42.5%; in the assay with OVCAR-3 ovarian, 73%; in the assay on HS 578T breast it was 72%; with NCI/ADR-RES ovarian it was 40.3%; in the assay on T-47D breast, 37.8%. The growth in the assay with BT-549 breast is 34.1%; with MDA-MB-435 melanoma it was 18.3%; in the assay with MCF7 breast, 76%; in the assay on HCT-116 colon it was 12%; in the assay on HCC-2998 colon, 49.9%; with KM12 colon, 29.2%.
On to `O=C(CC1(O)C(=O)N(Cc2ccccc2)c2ccc(Br)cc21)c1ccc(C(=O)NCC2CCC3(CC2)OOC2(CCCCC2)OO3)cc1` (configuration not stated), for which the growth was -37.3% (active) in the assay on MOLT-4 leukemia; -40.7% (active) in the assay with SR leukemia; -7.69% (active) in the assay with RPMI-8226 leukemia; -40.9% (active) in the assay on OVCAR-8 ovarian; 12.4% in the assay with OVCAR-5 ovarian; -34.1% (active) with OVCAR-4 ovarian. Also, the growth in the assay on SK-OV-3 ovarian was 83.4%; in the assay on IGROV1 ovarian, -36.2% (active); in the assay on OVCAR-3 ovarian, -84.1% (active); with HS 578T breast, 22.6%; in the assay on NCI/ADR-RES ovarian, -44.8% (active); with T-47D breast it was -29.2% (active). The growth in the assay on BT-549 breast is 33.9%; with MDA-MB-435 melanoma, 4.94% (active); in the assay with MCF7 breast, 31.5%; in the assay with HCT-116 colon, 35.5%; with HCC-2998 colon it was 102%; in the assay with KM12 colon it was -57.5% (active).
Consider `Cc1c(C)c([N+](=O)[O-])c(C)c(C)c1[N+](=O)[O-]`, for which the growth is 100% in the assay on MOLT-4 leukemia; 93% with SR leukemia; 106% in the assay on RPMI-8226 leukemia; 95.7% with OVCAR-8 ovarian; 93.8% in the assay on OVCAR-5 ovarian; 98.2% in the assay on OVCAR-4 ovarian. Also, the growth in the assay on SK-OV-3 ovarian was 117%; in the assay on OVCAR-3 ovarian it was 118%; with HS 578T breast, 118%; with NCI/ADR-RES ovarian, 107%; in the assay on T-47D breast, 101%; with BT-549 breast, 106%. Further, the growth in the assay on MDA-MB-435 melanoma is 91.9%; with SW-620 colon it was 112%; in the assay with MCF7 breast it was 107%; with HCT-116 colon, 115%; in the assay with HCC-2998 colon it was 104%; in the assay with KM12 colon, 110%.
`O=C(c1ccccc1O)c1[nH]c(Cl)c(Cl)c1-n1c(C(=O)c2ccccc2O)cc(Cl)c1Cl`: the growth in the assay with MOLT-4 leukemia is -1.12% (active); with SR leukemia, 8.12% (active); in the assay on RPMI-8226 leukemia, -30.1% (active); in the assay with OVCAR-8 ovarian, 8.28% (active); in the assay on OVCAR-5 ovarian, 18.5%; in the assay with SK-OV-3 ovarian it was -5.75% (active). Also, the growth was 23% with IGROV1 ovarian; -16.9% (active) in the assay on HS 578T breast; -3.31% (active) in the assay with NCI/ADR-RES ovarian; -10.1% (active) in the assay on T-47D breast; -5.5% (active) with BT-549 breast; 3.49% (active) with MDA-MB-435 melanoma. Moreover, the growth in the assay on SW-620 colon is 7.86% (active); with MCF7 breast, 1.43% (active); in the assay on HCT-116 colon, 0.716% (active); with HCC-2998 colon it was 15.3%; in the assay on KM12 colon it was -19.3% (active).
Consider `Oc1c(CCl)cc(Cl)cc1CCl`, for which the growth in the assay on MOLT-4 leukemia is 98.4%; in the assay with SR leukemia, 101%; in the assay with RPMI-8226 leukemia, 106%; with OVCAR-8 ovarian, 112%; in the assay on OVCAR-5 ovarian it was 102%; in the assay on SK-OV-3 ovarian, 107%. The growth was 115% in the assay on IGROV1 ovarian; 115% in the assay on OVCAR-3 ovarian; 104% in the assay on HS 578T breast; 102% in the assay with NCI/ADR-RES ovarian; 102% in the assay with T-47D breast; 115% with SW-620 colon. Also, the growth in the assay on MCF7 breast is 105%; with HCT-116 colon, 115%; in the assay with HCC-2998 colon, 96.5%; with KM12 colon, 105%.
Consider `CN(C)C1C(=O)C(C(N)=O)=C(O)C2(O)C(=O)C3=C(O)c4c(O)cccc4C(C)(O)C3CC12.[Cl][Sb]([Cl])[Cl]` (configuration not stated), for which the growth with MOLT-4 leukemia is 36.9%; in the assay on SR leukemia it was 19.2%; in the assay with RPMI-8226 leukemia it was 15.4%; with OVCAR-8 ovarian it was 21.3%; with OVCAR-5 ovarian, 143%; in the assay on OVCAR-4 ovarian, 44.2%. Further, the growth is 76.9% with SK-OV-3 ovarian; 45.1% with IGROV1 ovarian; 31.7% with HS 578T breast; 56.9% with NCI/ADR-RES ovarian; 60.3% in the assay with T-47D breast; 15.5% in the assay on BT-549 breast. The growth in the assay on MDA-MB-435 melanoma is 24.1%; in the assay on MCF7 breast, 57.6%; in the assay with HCT-116 colon, 11.9%; in the assay with HCC-2998 colon it was 39.6%; with KM12 colon, 45.9%.
For the compound `CC1=C(CCCNS(C)(=O)=O)C2=C(C)C3(CC3)[C@@](C)(O)C(=O)C2=C1`, the growth was 90.2% in the assay on MOLT-4 leukemia; 92.8% in the assay with SR leukemia; 97% in the assay with RPMI-8226 leukemia; 6.9% (active) in the assay with OVCAR-8 ovarian; 2.82% (active) with OVCAR-5 ovarian; -18% (active) with SK-OV-3 ovarian. Also, the growth was -2.43% (active) in the assay on IGROV1 ovarian; -12.7% (active) in the assay with OVCAR-3 ovarian; 57.9% in the assay on HS 578T breast; -5.49% (active) in the assay on NCI/ADR-RES ovarian; -11.2% (active) in the assay on T-47D breast; -31% (active) with BT-549 breast. The growth in the assay with MCF7 breast was 20.7%; in the assay on HCT-116 colon it was 1.02% (active); in the assay with HCC-2998 colon, -43.3% (active); in the assay with KM12 colon, 62.4%.
